# PubChem BioAssay AID504339 (National Center for Advancing Translational Sciences (NCATS), 2011)
# About 17,000 (4.4%) of roughly 390,000 compounds were called active. About 8% were inconclusive and are not listed. The call rests on the fitted dose curve; in most records, active means well fitted inhibition curve with a large enough effect; inconclusive means small, poorly fitted or top-dose-only effect; inactive means no such curve, though single readings can be large or run the other way. What follows is part of a selection rich in actives, with near analogues and random picks from the rest.
# Target: Lysine-specific demethylase 4A (Homo sapiens) (UniProt O75164)
# Experiment: qHTS Assay for Inhibitors of JMJD2A-Tudor Domain; further: nearly all actives have a fitted effect of over 50% in size
# Settings: AlphaScreen JMJD2A-Tudor / H3K4me3 peptide binding; series mostly up to 114 µM; activity change, negative = inhibition: at the top concentration
# On the % scale 0 is the no-effect control and ±100 the full control effect; potency means the concentration at half of the fitted maximal effect.
# Chain of Lysine-specific demethylase 4A (Homo sapiens) (O75164 whole entry, looked up, the tested form may be a part): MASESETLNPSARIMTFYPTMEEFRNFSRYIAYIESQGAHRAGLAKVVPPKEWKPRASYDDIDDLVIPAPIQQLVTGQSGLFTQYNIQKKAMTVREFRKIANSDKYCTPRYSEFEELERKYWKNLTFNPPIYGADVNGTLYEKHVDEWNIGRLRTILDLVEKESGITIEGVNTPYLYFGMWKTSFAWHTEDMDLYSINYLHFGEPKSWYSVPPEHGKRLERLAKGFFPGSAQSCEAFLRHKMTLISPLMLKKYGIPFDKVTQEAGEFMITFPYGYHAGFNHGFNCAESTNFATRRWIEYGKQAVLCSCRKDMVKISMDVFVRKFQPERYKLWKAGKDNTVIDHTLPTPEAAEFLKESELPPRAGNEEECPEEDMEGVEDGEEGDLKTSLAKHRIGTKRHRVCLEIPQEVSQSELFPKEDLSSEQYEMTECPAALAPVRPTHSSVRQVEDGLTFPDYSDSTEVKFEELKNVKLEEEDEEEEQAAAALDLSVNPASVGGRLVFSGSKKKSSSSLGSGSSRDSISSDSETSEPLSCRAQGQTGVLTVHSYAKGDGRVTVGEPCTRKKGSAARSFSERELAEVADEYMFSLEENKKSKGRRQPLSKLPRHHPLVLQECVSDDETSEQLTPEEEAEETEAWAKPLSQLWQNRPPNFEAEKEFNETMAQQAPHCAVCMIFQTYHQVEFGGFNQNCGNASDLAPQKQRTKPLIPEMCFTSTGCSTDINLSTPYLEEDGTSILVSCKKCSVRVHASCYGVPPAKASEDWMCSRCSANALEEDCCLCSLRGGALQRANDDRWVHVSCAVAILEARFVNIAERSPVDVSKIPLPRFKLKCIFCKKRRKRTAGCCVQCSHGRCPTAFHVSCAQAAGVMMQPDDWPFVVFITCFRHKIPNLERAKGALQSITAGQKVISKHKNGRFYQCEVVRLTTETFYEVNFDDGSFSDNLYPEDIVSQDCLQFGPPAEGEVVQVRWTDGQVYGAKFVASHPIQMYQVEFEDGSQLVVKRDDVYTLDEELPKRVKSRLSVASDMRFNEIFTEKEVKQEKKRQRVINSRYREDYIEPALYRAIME
SMILES,"activity change, negative = inhibition",Potency
Cc1cccc(-n2cnc(C(=O)Nc3cccnc3)c2)n1,6.53% (inactive),–
CNCC(O)CN1CCN(c2ccccc2OC)CC1 (stereo not given),-8.45% (inactive),–
O=C(NCCSc1ccccc1)c1ccco1,-3.79% (inactive),–
O=C(c1cccnc1)N(Cc1ccccc1)C(=O)c1cccnc1,-11% (inactive),–
O=[N+]([O-])c1cc(-c2nc(-c3ccccc3)no2)ccc1NCc1ccco1,-32.1% (inactive),–
CCc1ccc(-c2cc(C(=O)NN3CCN(C)CC3)c3ccccc3n2)cc1,-24.1% (inactive),–
Cn1c(SCC(=O)N2CCCC2)nnc1-c1ccc2c(c1)OCO2,-0.758% (inactive),–
CCCCNC(=O)c1ccc2c(c1)NC(=O)C(C(C)C)N2 (stereo not given),-9.9% (inactive),–
CCCCC1(C(=O)OCC)NC(c2ccc(O)cc2)C2C(=O)N(c3ccccc3)C(=O)C21 (stereo not given),–,28.2 µM (active)
Cc1cc(-c2n[nH]c(=S)n2/N=C/C(Br)=C/c2ccccc2)n[nH]1,–,56.2 µM (active)
Cc1ccc(-n2nc(C)c3c(C)cc(=O)n(CC(=O)Nc4ccc(C(C)C)cc4)c32)cc1,-1.33% (inactive),–
O=C1Nc2cc(C(=O)N3CCN(c4ccc(F)cc4)CC3)ccc2NC1CSCc1cccc(F)c1 (stereo not given),–,20 µM (active)
COc1ccccc1-n1c(SCC(=O)Nc2cccc(C(=O)O)c2)nnc1-c1ccccc1O,7.56% (inactive),–
CCOc1cc2[nH]c(=S)n(CCCN3CCCC3=O)c(=O)c2cc1OCC,–,22.4 µM (active)
CCNC(=S)NNC(=O)C1CCN(Cc2ccccc2)CC1,-11% (inactive),–
S=C(NCCc1ccccc1)NCc1ccccc1Cl,-6.57% (inactive),–
CCCn1c(NCc2ccccc2F)nc2ccccc21,4.36% (inactive),–
Cc1ccc(CSc2nc3ccsc3c(=O)n2CCC(C)C)cc1,49% (inactive),–
COc1ccc(N2CCN(C3=NS(=O)(=O)C(c4cccc(Br)c4)=C3C)CC2)cc1,-12.9% (inactive),–
Cc1ccc(C)c(Cn2c(C)c(CNCc3ccc(F)cc3)c(C(=O)O)c2C)c1,-25.5% (inactive),–

SMILES,"activity change, negative = inhibition",Potency
CC(Oc1ccccc1[N+](=O)[O-])C(=O)N/N=C/c1ccoc1 (stereo not given),-15.2% (inactive),–
CNC(=O)N1c2ccccc2C=Cc2ccccc21,-7.21% (inactive),–
CC(=O)N1c2ccccc2N(Cc2ccc([N+](=O)[O-])cc2)C(=O)C1(C)C,-30.2% (inactive),–
Cn1c(=O)c2c(nc(Oc3ccc(C#N)cc3)n2Cc2ccc(Cl)cc2Cl)n(C)c1=O,-14.7% (inactive),–
Cc1cccc(C(=O)N2CCc3cc(CNC(=O)Cc4ccc(F)cc4)ccc32)c1,-23.3% (inactive),–
Cc1cc(C)nc(NS(=O)(=O)c2ccc(NC(=O)c3cc(=O)c4ccc(C)c(C)c4o3)cc2)n1,-26.7% (inactive),–
CCOC(=O)c1c(S(=O)(=O)N2CCC(C(=O)NCc3ccccc3OC)CC2)c(C)n(C)c1C,-14% (inactive),–
Cc1cc(C)cc(C(=O)NC2C(=O)N3C(C(=O)O)=C(CSc4nnc(C)s4)CSC23)c1 (stereo not given),–,79.4 µM (active)
Cc1ccc(/C=N\n2c(-c3ccccc3)n[nH]c2=S)s1,–,50.1 µM (active)
COc1ccc(C)cc1NC(=O)C(=O)NCCc1sc(-c2cccc(C)c2)nc1C,-6.13% (inactive),–
Cc1cccc(C(=O)NCCc2nc3ccccc3n2Cc2ccccc2Cl)c1,1.68% (inactive),–
COc1cc(OC)c(NC(=O)c2c3c(nn2C)-c2ccccc2SC3)cc1Cl,-12.3% (inactive),–
COc1ccc2cc(CNc3ccc(OC)c(OC)c3)c(=O)n(CC(=O)Nc3ccccc3F)c2c1,-20.7% (inactive),–
COc1cc(NC(=O)c2nn(-c3ccc(C)cc3)c(=O)c3c2c2ccccc2n3C)cc(OC)c1OC,-17% (inactive),–
CC(OC(=O)c1ccc(Cl)cc1O)C(=O)NCCC1=CCCCC1 (stereo not given),-8.22% (inactive),–
COC(=O)c1cc(NC(=O)c2cnc(SC)nc2-c2ccccc2)cc(C(=O)OC)c1,-3.53% (inactive),–
C=CCn1c(-c2ccc3[nH]c(C)c(C)c3c2)n[nH]c1=S,–,50.1 µM (active)
COc1ccc(-c2cn3nc(N4CCCC(C(=O)NCCCOC(C)C)C4)sc3n2)cc1 (stereo not given),-17.2% (inactive),–
COc1cc(CNCCSc2nnnn2C)ccc1OCc1c(F)cccc1Cl,-14.2% (inactive),–
Cc1onc(-c2ccccc2Cl)c1C(=O)NCCn1ccc2ccccc21,1.65% (inactive),–

SMILES,"activity change, negative = inhibition",Potency
COc1ccc(S(=O)(=O)NCC(=O)NC2CC2)cc1OC,-9.62% (inactive),–
O=C(NCCc1ccccc1)c1ccc2c(c1)N(Cc1ccc(F)cc1)C(=O)c1ccccc1S2(=O)=O,-2.36% (inactive),–
CCn1cc2nc(SCc3ccccc3Cl)n(CCc3ccccc3)c(=O)c2n1,-12.3% (inactive),–
Cc1cc(C)cc(NS(=O)(=O)c2ccc3[nH]cc(C(=O)N4CCCCC4)c(=O)c3c2)c1,-28.7% (inactive),–
O=C(COc1ccccc1F)OCc1cc(=O)n2nc(C3CCCCC3)sc2n1,-14.3% (inactive),–
Cc1cc(NS(=O)(=O)c2ccc(NC(=O)c3ccccc3C)cc2)nc(C)n1,0% (inactive),–
O=C(O)/C=C/C(=O)NNc1ccc([N+](=O)[O-])cc1,–,31.6 µM (active)
CCCCOc1ccc(CN2C(=O)C(=O)c3cc(Br)cc(C)c32)cc1OC,–,14.1 µM (active)
CCOc1c(CNCc2ccc(C(=O)O)cc2)cccc1OC,0% (inactive),–
C=CCn1c(-c2ccccc2OCC)n[nH]c1=S,–,4.47 µM (active)
CC(C)c1ccc(C(=O)NCCCc2ccccc2)cc1,14.9% (inactive),–
COc1ccc(CC(=O)NCC(=O)N/N=C/c2cc(Br)ccc2OC)cc1,-17.2% (inactive),–
COC(=O)C1(C)NC(c2ccc(F)cc2)C2C(=O)N(c3ccccc3)C(=O)C21 (stereo not given),1.31% (inactive),–
Cc1n[nH]c(=S)n1/N=C/c1ccc(Br)o1,–,7.94 µM (active)
COc1ccc(/C=C/C(=O)NC(=S)N2CCCC(C(N)=O)C2)cc1 (stereo not given),-11% (inactive),–
COc1ccc(Cl)cc1NC(=O)CSc1nc(=O)[nH]c2c1CCCC2,-2.27% (inactive),–
Cc1c(CNC2CCCCC2)c(C(=O)O)c(C)n1Cc1cccc(Cl)c1,-17.4% (inactive),–
COC1=CC(=O)OC(c2ccc(OC)cc2)C1 (stereo not given),-7.59% (inactive),–
CCN(c1ccc(NC(=O)COC(=O)CCc2nc3ccccc3n2-c2ccccc2)cc1)C(C)C,–,11.2 µM (active)
Cc1ccccc1CNC(=O)C(=O)NCC(c1cccs1)S(=O)(=O)c1cccs1 (stereo not given),-14.3% (inactive),–
